Screening results as filed in PubChem.
BAZ2B inh – inhibitors of human BAZ2B bromodomain. Q9UIF8. AlphaScreen BAZ2B-H3K14Ac peptide displacement. Potency, µM (series often up to 114 µM), actives largely listed as inhibitors. 4.4% of 360,000 active. AID 504333; note: nearly all actives have a fitted effect of over 60% in size
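AlphaScreen displacement of biotin-H3(5-23)K14Ac peptide (50 nM final) from BAZ2B (50 nM final) in PBS pH 7.4, 0.01% Tween-20; complex preformed 30 min RT, then compounds (top 110 uM) 30 min RT, beads 20 min dark.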
HP1b binding inh – inhibitors of HP1-beta chromodomain binding to methylated histone tails | AlphaScreen HP1-beta / biotin-H3K9me3 peptide binding | AID 540317 | Potency, µM (highest dose often 114 µM), usual class: inhibitors | 0.56% of 390,000 active; note: nearly all actives have a fitted effect of over 70% in size
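Compound inhibition of the preformed complex between 50 nM HP1-beta and 50 nM biotinylated H3K9me3 peptide was read by AlphaScreen. Buffer was PBS pH 7.4 with 0.01% Tween-20. Incubations ran 30 min at room temperature, with 10 ug/mL donor/acceptor beads.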
JMJD2A Tudor inh – JMJD2A Tudor domain (human) inhibition; O75164; AlphaScreen JMJD2A-Tudor / H3K4me3 peptide binding; Potency, µM (titrated, usually from 114 µM), hits mostly inhibitors; 4.4% of 390,000 active; AID 504339; note: nearly all actives have a fitted effect of over 50% in size
Target sequence (O75164 whole entry, looked up, the tested form may be a part): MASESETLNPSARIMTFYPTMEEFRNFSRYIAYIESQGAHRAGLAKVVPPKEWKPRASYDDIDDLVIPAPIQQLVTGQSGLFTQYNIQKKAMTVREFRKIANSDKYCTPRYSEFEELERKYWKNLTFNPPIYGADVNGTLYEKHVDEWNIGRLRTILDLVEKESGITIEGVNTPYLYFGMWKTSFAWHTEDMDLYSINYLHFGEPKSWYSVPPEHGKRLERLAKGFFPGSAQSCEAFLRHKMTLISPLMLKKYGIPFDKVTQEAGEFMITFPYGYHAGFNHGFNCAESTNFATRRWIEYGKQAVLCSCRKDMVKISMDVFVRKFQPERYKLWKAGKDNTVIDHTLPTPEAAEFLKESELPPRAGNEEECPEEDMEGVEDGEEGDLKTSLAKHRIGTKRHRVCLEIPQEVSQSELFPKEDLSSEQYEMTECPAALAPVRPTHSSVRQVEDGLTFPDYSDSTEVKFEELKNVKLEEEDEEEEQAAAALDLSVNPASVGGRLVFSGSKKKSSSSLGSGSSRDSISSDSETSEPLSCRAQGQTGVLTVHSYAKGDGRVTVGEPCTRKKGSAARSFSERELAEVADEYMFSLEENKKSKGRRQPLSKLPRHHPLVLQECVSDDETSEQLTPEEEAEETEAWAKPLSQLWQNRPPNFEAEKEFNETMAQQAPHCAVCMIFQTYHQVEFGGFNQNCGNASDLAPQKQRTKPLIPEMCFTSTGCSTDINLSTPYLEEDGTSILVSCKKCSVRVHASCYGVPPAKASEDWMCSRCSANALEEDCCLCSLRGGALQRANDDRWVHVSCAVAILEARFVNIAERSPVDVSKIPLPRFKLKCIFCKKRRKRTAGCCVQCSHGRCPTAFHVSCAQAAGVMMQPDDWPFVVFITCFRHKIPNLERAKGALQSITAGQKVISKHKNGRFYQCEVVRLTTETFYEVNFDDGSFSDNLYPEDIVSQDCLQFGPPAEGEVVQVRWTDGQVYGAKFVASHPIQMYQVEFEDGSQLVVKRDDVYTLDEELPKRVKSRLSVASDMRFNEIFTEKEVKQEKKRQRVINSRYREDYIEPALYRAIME
L3MBTL1 inh – L3MBTL1 (human) inhibition; Q9Y468; AlphaScreen L3MBTL1–H3K9me1 peptide binding; AID 485360; 0.66% of 230,000 active; Potency, µM (top dose mostly 57.1 µM), hits mostly inhibitors; note: nearly all actives have a fitted effect of over 60% in size
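L3MBTL1 (50 nM) pre-complexed 30 min with biotinylated H3(1-15)K9me1 peptide (75 nM), then compounds added for 30 min at room temperature; AlphaScreen streptavidin donor/nickel chelate acceptor beads (10 ug/mL final) read after 30 min dark incubation.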
G9a block – inhibitors of human histone lysine methyltransferase G9a; Potency, µM (highest dose often 102 µM), hits mostly inhibitors; G9a H3K9 monomethylation, AlphaScreen, 2 h; 8.8% of 350,000 active; note: nearly all actives have a fitted effect of over 75% in size
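Using a bead-based AlphaScreen, monomethylated H3K9 product from 2 h room-temperature reactions (G9a 20 nM, peptide 500 nM, SAM 20 uM) was detected with 0.5 ug/mL rabbit anti-H3K9me1 antibody.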
Each line names hits and unclear results; the compound was inactive in the other large screens. In the library only some 11% were active in any assay of this set; here they are far more common. Calls come from the whole dose curve; as a rule, active = well fitted inhibition curve with a large enough effect; inconclusive = small, poorly fitted or top-dose-only effect; inactive = no such curve, though single readings can be large or run the other way.

Cc1c(C(=O)N2CCN(C3CCS(=O)(=O)C3)CC2)oc2ccc(Cl)cc12 (centres undefined)	none
Cc1ncc(CO)c(/C=N/NC(=S)Nc2cccc(Cl)c2)c1O	BAZ2B inh 13µM, HP1b binding inh inconclusive, JMJD2A Tudor inh 56µM, L3MBTL1 inh 14µM, G9a block inconclusive
Cc1ccc2c(C)c(C(=O)NCC(c3ccc(Cl)cc3)N3CCOCC3)oc2c1 (centres undefined)	BAZ2B inh inconclusive, G9a block 12.6µM (no result: L3MBTL1 inh)
COc1ccc(-c2csc(NC(=S)NC(=O)/C=C/c3ccco3)n2)cc1OC	none
CCOC(=O)c1ccc(S(=O)(=O)NCC(c2ccc(N(C)C)cc2)c2c[nH]c3ccccc23)cc1 (centres undefined)	BAZ2B inh 10µM, HP1b binding inh 31.6µM, JMJD2A Tudor inh 11.2µM, L3MBTL1 inh inconclusive, G9a block inconclusive
Cc1ccccc1CCNC(=O)c1cc2cc(S(=O)(=O)N3CCCCC3)ccc2n1C	none (no result: L3MBTL1 inh)
Cc1cccc(C(=O)NC(=S)NNC(=O)Cc2ccccc2)c1	G9a block 7.1µM
C=CCn1c(-c2ccncc2)n[nH]c1=S	BAZ2B inh inconclusive, JMJD2A Tudor inh 15.8µM (no result: G9a block)
COc1ccc(NC(=O)NNc2cc(N3CCOCC3)nc(N3CCOCC3)n2)cc1	none
O=[N+]([O-])c1cc(O)c2ncccc2c1	BAZ2B inh 5.62µM, JMJD2A Tudor inh 17.8µM (no result: L3MBTL1 inh)
C[C@@H]1NC(=O)[C@H](CCC(=O)O)NC(=O)c2cc([N+](=O)[O-])cc(F)c2NCCC[C@@H](C(N)=O)NC1=O	G9a block 79µM
CCOc1ccc(/C(O)=C2/C(=O)C(=O)N(c3ncccn3)C2c2ccc(Cl)cc2)cc1 (centres undefined)	BAZ2B inh inconclusive, G9a block 50µM (no result: L3MBTL1 inh)
CN(C)c1ccc(N=Nc2ccc(S(N)(=O)=O)cc2)cc1	BAZ2B inh inconclusive, G9a block inconclusive (no result: L3MBTL1 inh)
CC(=O)N1CCCc2cc(S(=O)(=O)NC(C(=O)NC(C)c3ccccc3)C(C)C)ccc21 (centres undefined)	none
O=C(Nc1ccc(-c2nnn(CC(=O)N3CCN(C(=O)c4ccco4)CC3)n2)cc1)c1ccccc1F	G9a block 56µM (no result: HP1b binding inh, JMJD2A Tudor inh)
CCOC(=O)CSC1=C(C#N)C(=O)NC(c2ccc(OC)c(OC)c2)S1 (centres undefined)	BAZ2B inh 50µM, HP1b binding inh inconclusive, JMJD2A Tudor inh 40µM, G9a block inconclusive
Cc1cc(=O)oc2cc(OCC(=O)NCc3ccccn3)ccc12	none
CN(C)c1ccc(NC(=O)Cn2c(SCc3ccc(F)cc3)nc3cccnc32)cc1	none (no result: L3MBTL1 inh)
COc1ccc(/C=N/N=C2/NC(=O)C(CC(=O)O)S2)cc1OCc1ccc(Cl)cc1 (centres undefined)	BAZ2B inh inconclusive, JMJD2A Tudor inh inconclusive
CCN1CCN(c2ccc(S(=O)(=O)N3CCCCC3)cc2NC(=O)c2ccc(OC(F)F)cc2)CC1	G9a block 14µM
COc1ccc(C(=O)C2CCCN(Cc3c[nH]c4ccccc34)C2)c(OC)c1 (centres undefined)	G9a block inconclusive
COc1ccc(CN2COc3ccc4c(-c5ccc(OC)cc5)cc(=O)oc4c3C2)cc1	none (no result: L3MBTL1 inh)
Cc1ccc(/C=N/Nc2ccc(C(=O)O)cc2)s1	BAZ2B inh inconclusive, L3MBTL1 inh inconclusive, G9a block 14µM
N#CC1=C(SCc2ccccc2)NC2=C(C(=O)CCC2)C1c1ccc2c(c1)OCO2 (centres undefined)	JMJD2A Tudor inh 45µM
CC[n+]1c(/C=C(\C)Nc2ccccc2)sc2ccccc21	BAZ2B inh 50.1µM, G9a block inconclusive
COc1cccc(C(=O)NCCS(=O)(=O)NCc2cccnc2)c1	G9a block 50µM
Cc1ccc(C(=O)/C=C/c2ccc(-c3ccccc3[N+](=O)[O-])o2)cc1	BAZ2B inh 25.1µM, HP1b binding inh inconclusive, JMJD2A Tudor inh inconclusive, G9a block 25.1µM
Cc1cccn2c(=O)c(/C=C(\C#N)C(=O)NCc3ccccc3)c(N3CCC(C(N)=O)CC3)nc12	none
N#CC1=C(N)Nc2ncnn2C1c1ccccc1 (centres undefined)	none (no result: HP1b binding inh, JMJD2A Tudor inh)
CCc1ccc(NC(=O)CN2CCN(c3ccc(OC)cc3)CC2)cc1	JMJD2A Tudor inh inconclusive (no result: BAZ2B inh, L3MBTL1 inh, G9a block)
CCOc1ccc(S(=O)(=O)N2CCOCC2)cc1NC(=O)CN1C(=O)NC(CC)(c2ccccc2)C1=O (centres undefined)	none (no result: L3MBTL1 inh)
CCOc1ccc(C2C(C(=O)Nc3ccccc3OC)=C(C)Nc3c(C(=O)Nc4cccc(C)c4)cnn32)cc1 (centres undefined)	none (no result: L3MBTL1 inh)
CCN(CC)CCOC(=O)c1ccc(N/C=C(/C#N)c2nc(-c3ccc4c(c3)OCO4)cs2)cc1	BAZ2B inh inconclusive, HP1b binding inh 32µM, JMJD2A Tudor inh 40µM, G9a block inconclusive (no result: L3MBTL1 inh)
COC(=O)CNC(=O)C12CC3(C)CC(C)(CC(C)(C3)C1)C2	none (no result: L3MBTL1 inh)
COc1cc(/C=C2/SC(=S)N(c3c(C)n(C)n(-c4ccccc4)c3=O)C2=O)ccc1O	BAZ2B inh 44.7µM, HP1b binding inh inconclusive, JMJD2A Tudor inh inconclusive
Cc1cc2c(c(=O)o1)C1O[C@](c3ccsc3)(Cc3cc(C#N)ccc31)O2	BAZ2B inh inconclusive (no result: HP1b binding inh, JMJD2A Tudor inh, L3MBTL1 inh)
COc1ccccc1C1/C(=C(/O)c2ccc(C)cc2)C(=O)C(=O)N1CCN1CCOCC1 (centres undefined)	G9a block 28µM
COc1cccc(N2C(=O)CC(N3CCN(C(=O)c4ccco4)CC3)C2=O)c1 (centres undefined)	G9a block inconclusive (no result: L3MBTL1 inh)
CCN1CCN(CCC2Oc3cc([N+](=O)[O-])ccc3NC2=O)CC1 (centres undefined)	G9a block inconclusive
CCOC(=O)N1CCC(c2[nH][nH]c(=O)c2C)CC1	G9a block 40µM (no result: L3MBTL1 inh)
Cn1cccc1Cc1nnc(SCC(=O)NCc2ccc(F)cc2)n1-c1ccc(F)cc1	BAZ2B inh inconclusive, G9a block 50µM
Cc1cc([N+](=O)[O-])cc(/C=N\NC(=O)C2COc3ccccc3O2)c1O (centres undefined)	BAZ2B inh 28.2µM, JMJD2A Tudor inh 50.1µM, L3MBTL1 inh 25.1µM
Cc1ccc(SC(C)C(=O)Nc2ncn[nH]2)cc1 (centres undefined)	BAZ2B inh 56µM, G9a block inconclusive
Cc1cccc2c(SCC(N)=O)nc(-c3ccccc3)nc12	none
COc1cccc(NC(=O)N(CCC(C)C)C2CCN(C(C)C)CC2)c1	none (no result: L3MBTL1 inh)
COc1ccccc1Nc1c2c(nc3ccc(NC(=O)/C=C/c4cccc(OC)c4OC)cc13)CCCC2	BAZ2B inh inconclusive, JMJD2A Tudor inh inconclusive, G9a block 11µM (no result: L3MBTL1 inh)
N#CC(C#N)=C1NC(N)=C(C#N)C(c2ccccc2)=C1C#N	BAZ2B inh inconclusive, G9a block 3.5µM (no result: HP1b binding inh, JMJD2A Tudor inh, L3MBTL1 inh)
CCOCCn1c(N2CCCC2)nc2c1c(=O)n(C)c(=O)n2C	G9a block 71µM
CCSC1=N/C(=C\c2ccc(C(=O)O)cc2)C(=O)S1	BAZ2B inh inconclusive, G9a block inconclusive
Cc1nc(SCC(=O)Nc2ccccc2Cl)cc(-c2ccccc2)n1	none (no result: L3MBTL1 inh)
O=C(CCCN1C(=O)/C(=C/c2cccs2)SC1=S)Nc1cccc(O)c1	BAZ2B inh inconclusive, HP1b binding inh inconclusive, JMJD2A Tudor inh 40µM, G9a block 28µM (no result: L3MBTL1 inh)
C#CCOCCOCCOCCNc1nc(N2CCN(C(=O)CCCCCCCCCCNC(=O)[C@H](CCC(=O)O)n3cc(CCCCCN)nn3)CC2)nc(N2CCN(C(=O)CCCCCCCCCCNC(=O)[C@@H]([C@H](C)O)n3cc(C)nn3)CC2)n1	JMJD2A Tudor inh inconclusive
COc1ccc(S(=O)(=O)Nc2cc3c4c(c2)CC(=O)N4CCC3)cc1	G9a block 32µM
